As usually defined, the remaining activity is the signal under treatment as a percentage of the control signal. The inhibition is the drop in the measured response relative to a control, in per cent. For orientation: AC50 means the concentration giving half of the maximal activity seen.

The structures appear in SMILES notation. A number with no mark means an inactive call. Records with an inconclusive call do not appear. For part of these data: Results with a measured potency or affinity are listed apart. The source made the active and inactive calls. Unless noted, the rule behind the calls is not given here.

Assay [1] can be described thus: compounds altering viability of human ES cells (AID 493140).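 Note: cells exposed to compounds for four days before counting.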 The note with it: human embryonic stem cell survival screen; stronger effect = higher value.
For assay [2], the system named is Aerobactin synthetase IucA (Klebsiella pneumoniae). Briefly: inhibition of K. pneumoniae IucA enzyme – biochemical, Tocris library, absorbance (AID 1345561).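 Note: 100% = enzyme without compound and 0% = no enzyme.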 To be noted: purified IucA enzyme assay, absorbance (OD) read-out; stronger effect = lower value;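 tested at 8 µM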.
The nature of assay [3]: chitosan synthesis blockers in C. neoformans – flow cytometry, Cibacron Brilliant Red staining (AID 1347148).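 Note: compound exposure lasted three days at 37 degrees C.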 To be noted: Cryptococcus neoformans chitosan, stronger effect = lower value; at 99.1 µM unless noted.
For assay [4], the target named is Tyrosine-protein kinase ABL1 (Homo sapiens) (UniProt P00519). The experiment in a line: PubChem AID 493040. The note with it: kinase panel binding, pKi.
Tyrosine-protein kinase ABL1 (Homo sapiens), sequence (P00519 whole entry, looked up): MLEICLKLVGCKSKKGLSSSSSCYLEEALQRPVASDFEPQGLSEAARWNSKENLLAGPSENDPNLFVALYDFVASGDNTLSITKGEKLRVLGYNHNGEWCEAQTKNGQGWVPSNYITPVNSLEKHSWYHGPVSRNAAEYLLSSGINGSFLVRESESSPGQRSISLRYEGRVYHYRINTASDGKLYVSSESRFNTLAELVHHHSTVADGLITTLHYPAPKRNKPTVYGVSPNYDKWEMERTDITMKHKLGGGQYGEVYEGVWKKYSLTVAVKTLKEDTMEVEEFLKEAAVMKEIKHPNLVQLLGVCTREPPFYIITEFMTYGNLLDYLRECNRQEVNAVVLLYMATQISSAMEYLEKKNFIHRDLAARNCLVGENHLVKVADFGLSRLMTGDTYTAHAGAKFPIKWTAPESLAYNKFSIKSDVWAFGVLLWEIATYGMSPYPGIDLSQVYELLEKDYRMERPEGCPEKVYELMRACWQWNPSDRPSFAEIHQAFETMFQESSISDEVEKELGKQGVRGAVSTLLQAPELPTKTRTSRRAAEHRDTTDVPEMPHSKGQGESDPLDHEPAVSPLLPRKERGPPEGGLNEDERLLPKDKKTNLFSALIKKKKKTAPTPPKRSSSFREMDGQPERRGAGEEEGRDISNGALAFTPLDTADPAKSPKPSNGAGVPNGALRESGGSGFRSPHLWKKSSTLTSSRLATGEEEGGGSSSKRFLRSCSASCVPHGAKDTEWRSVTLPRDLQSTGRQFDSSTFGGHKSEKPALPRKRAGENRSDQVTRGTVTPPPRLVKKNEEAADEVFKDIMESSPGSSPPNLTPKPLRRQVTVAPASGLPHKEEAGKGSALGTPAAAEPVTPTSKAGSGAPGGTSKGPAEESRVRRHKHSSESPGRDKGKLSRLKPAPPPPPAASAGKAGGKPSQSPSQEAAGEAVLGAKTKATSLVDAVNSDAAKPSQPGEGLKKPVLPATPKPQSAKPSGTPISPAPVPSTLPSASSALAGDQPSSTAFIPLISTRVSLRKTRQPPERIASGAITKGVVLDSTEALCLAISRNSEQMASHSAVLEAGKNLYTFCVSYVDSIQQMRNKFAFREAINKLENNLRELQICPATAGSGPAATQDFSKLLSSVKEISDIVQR
Assay [5] is described as follows: antimalarial activity against Dd2 strain (AID 2302;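 active = growth inhibition above 50% at the single 2 µM test dose, taken to imply half-maximal potency below 2 µM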;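 note: 0% = DMSO untreated growth and 100% = chloroquine plus artemisinin killed control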). The note with it: P. falciparum Dd2 in RBCs, LDH growth readout, 72 h; at 2 µM; stronger effect = higher value.
Assay [6] can be described thus: human hepatoma cell viability loss – ATP luminescence, cytotoxicity control for P. falciparum antimalarial project, primary screen (AID 2303;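 active = inhibition above 50%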;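 note: 0% = DMSO wells and 100% = digitonin-killed cells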). The note with it: HepG2 viability, 24-48 h, at 10 µM, stronger effect = higher value.
Assay [7] addresses L-lactate dehydrogenase (Plasmodium falciparum (isolate CDC / Honduras)) (UniProt Q27743). The experiment in a line: PfLDH activity inhibition – cell lysate, 3D7 strain, counter-screen for P. falciparum growth inhibition project (AID 2304).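 Note: 0% = vehicle and 100% = reference inhibitor.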 To be noted: P. falciparum 3D7 crude extract, LDH APAD/NBT absorbance; at 2 µM; stronger effect = higher value.
Assay [8] in a line: inhibition of 3D7 malaria parasite growth – strain 3D7 (AID 2306).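 Note: 0% = DMSO wells and 100% = chloroquine plus artemisinin control wells.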 The note with it: P. falciparum 3D7 erythrocytic growth, LDH absorbance, 72 h; at 2 µM; stronger effect = higher value.
Assay [9] deals with Calcium-dependent protein kinase 1 (Plasmodium falciparum (isolate 3D7)) (UniProt P62344). The experiment in a line: PfCDPK1 kinase inhibitors, biochemical, TCAMS library (AID 1159585; cut-off not given, nearly all actives have IC50 up to about 0.98 µM;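 note: inhibitors leave more ATP so luminescence rises with inhibition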). The note with it: recombinant PfCDPK1, Kinase-Glo ATP depletion luminescence. On the technique in general: In Kinase-Glo more light means more ATP remaining.
Calcium-dependent protein kinase 1 (Plasmodium falciparum (isolate 3D7)), sequence (P62344 whole entry, looked up): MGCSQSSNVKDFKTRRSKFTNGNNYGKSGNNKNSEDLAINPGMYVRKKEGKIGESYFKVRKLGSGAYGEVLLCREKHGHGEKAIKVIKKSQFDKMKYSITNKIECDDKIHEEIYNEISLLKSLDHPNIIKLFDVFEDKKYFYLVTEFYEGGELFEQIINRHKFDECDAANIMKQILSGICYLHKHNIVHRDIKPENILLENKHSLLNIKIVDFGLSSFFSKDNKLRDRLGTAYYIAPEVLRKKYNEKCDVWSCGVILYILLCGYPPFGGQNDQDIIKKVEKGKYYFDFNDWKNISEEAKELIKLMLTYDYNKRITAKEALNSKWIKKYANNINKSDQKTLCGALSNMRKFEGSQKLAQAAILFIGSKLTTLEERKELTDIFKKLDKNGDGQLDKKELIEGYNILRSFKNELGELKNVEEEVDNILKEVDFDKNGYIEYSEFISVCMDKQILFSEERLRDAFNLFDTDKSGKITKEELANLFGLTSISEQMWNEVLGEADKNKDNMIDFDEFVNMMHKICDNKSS
Assay [10] addresses Plasmodium falciparum protein kinase 6 (PK6, PF3D7_1337100) (UniProt Q8IDW1). The experiment in a line: PfPK6 kinase inhibitors, biochemical, TCAMS library (AID 1159586). To be noted: recombinant PfPK6, Kinase-Glo ATP depletion luminescence.
Assay [11] addresses Protein kinase 7 (PK7), Plasmodium falciparum 3D7 (PF3D7_0213400) (UniProt Q7YTF7). The experiment in a line: inhibition of Plasmodium PK7 catalytic activity – biochemical, TCAMS antimalarial set, Kinase-Glo luminescence (AID 1159587). The note with it: recombinant PfPK7, Kinase-Glo ATP depletion luminescence.
In assay [12] the target is Calcium-dependent protein kinase 4 (Plasmodium falciparum (isolate 3D7)) (UniProt Q8IBS5). Briefly: PfCDPK4 kinase inhibitors, biochemical, TCAMS library (AID 1159588; cut-off not given, nearly all actives have IC50 up to about 0.91 µM). The note with it: recombinant PfCDPK4, Kinase-Glo ATP depletion luminescence.
Calcium-dependent protein kinase 4 (Plasmodium falciparum (isolate 3D7)), sequence (Q8IBS5 whole entry, looked up): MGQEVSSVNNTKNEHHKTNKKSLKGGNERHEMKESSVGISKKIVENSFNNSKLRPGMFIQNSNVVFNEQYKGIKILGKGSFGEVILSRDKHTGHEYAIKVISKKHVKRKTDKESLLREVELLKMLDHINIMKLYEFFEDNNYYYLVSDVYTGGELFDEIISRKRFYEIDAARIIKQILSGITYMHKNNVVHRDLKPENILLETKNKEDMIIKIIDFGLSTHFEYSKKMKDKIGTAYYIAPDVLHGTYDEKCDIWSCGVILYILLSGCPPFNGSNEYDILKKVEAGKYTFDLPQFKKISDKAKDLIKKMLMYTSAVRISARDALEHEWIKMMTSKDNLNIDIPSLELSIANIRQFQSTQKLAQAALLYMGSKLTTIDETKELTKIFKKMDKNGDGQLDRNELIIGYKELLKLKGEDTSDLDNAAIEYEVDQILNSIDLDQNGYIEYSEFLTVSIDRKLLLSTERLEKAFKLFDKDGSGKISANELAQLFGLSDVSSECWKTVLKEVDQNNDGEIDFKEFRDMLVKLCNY
The nature of assay [13]: compounds altering circadian rhythm period length – cell-based, LOPAC library, luminescence reporter (AID 2774).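 Note: values are relative to mean of DMSO wells on each plate.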 To be noted: circadian reporter cells, at 7 µM, actives lie on both sides.
Assay [14] has as its system Hepatitis C virus NS3 helicase. Briefly: blockers of NS3h binding to ssDNA – biochemical, fluorescence polarization, LOPAC1280 library, primary screen (AID 687035; in the data active = inhibition above about 37%). To be noted: Purified HCV NS3 helicase, Cy5-dT15 ssDNA binding fluorescence polarization; stronger effect = higher value; concentration not given here.
A short description of assay [15]: compounds altering Cy5-DNA-NS3h complex signal – biochemical, LOPAC1280, artefact control for HCV NS3 helicase inhibitor project (AID 687037). To be noted: Cy5-DNA-NS3h complex fluorescence interference counterscreen.
Assay [16] is described as follows: blockers of cellular phospholipid synthesis – cell-based, LOPAC library, screen 4, primary screen (AID 1347384). To be noted: animal cells, phospholipid biosynthesis inhibition screen; at 10 µM.
Assay [17] is described as follows: viability loss in pontine glioma line – cell-based, SU-DIPG-XIII, MIPE5.0, CellTiter-Glo, qHTS, dose response (AID 1347064; cut-off not given, nearly all actives have AC50 up to about 23 µM;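 for AC50: cells exposed to compound for 48 hours before the viability read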). To be noted: CellTiter-Glo ATP luminescence. (ATP-based viability assays read luminescence as a measure of living cells.)

Protein kinase 7 (PK7), Plasmodium falciparum 3D7 (PF3D7_0213400), sequence (Q7YTF7 1-343): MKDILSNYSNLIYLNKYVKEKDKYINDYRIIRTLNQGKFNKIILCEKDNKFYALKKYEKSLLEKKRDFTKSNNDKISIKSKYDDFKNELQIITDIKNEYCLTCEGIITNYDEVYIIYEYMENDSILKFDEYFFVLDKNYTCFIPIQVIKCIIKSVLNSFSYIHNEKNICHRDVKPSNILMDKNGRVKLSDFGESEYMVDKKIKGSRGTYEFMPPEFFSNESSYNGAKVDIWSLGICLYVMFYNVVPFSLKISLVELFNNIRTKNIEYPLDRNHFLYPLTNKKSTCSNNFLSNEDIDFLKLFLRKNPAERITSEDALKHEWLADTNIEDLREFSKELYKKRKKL
L-lactate dehydrogenase (Plasmodium falciparum (isolate CDC / Honduras)), sequence (Q27743 whole entry, looked up): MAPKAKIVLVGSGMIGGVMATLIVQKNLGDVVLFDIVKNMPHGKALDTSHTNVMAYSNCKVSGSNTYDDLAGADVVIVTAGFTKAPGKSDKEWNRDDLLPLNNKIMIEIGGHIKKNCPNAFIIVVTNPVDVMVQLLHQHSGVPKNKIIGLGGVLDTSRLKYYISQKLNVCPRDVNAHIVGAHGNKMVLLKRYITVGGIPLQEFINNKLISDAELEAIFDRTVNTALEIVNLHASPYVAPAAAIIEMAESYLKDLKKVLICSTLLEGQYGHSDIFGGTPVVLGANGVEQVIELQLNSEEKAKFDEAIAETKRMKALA
Plasmodium falciparum protein kinase 6 (PK6, PF3D7_1337100), sequence (Q8IDW1 1-305): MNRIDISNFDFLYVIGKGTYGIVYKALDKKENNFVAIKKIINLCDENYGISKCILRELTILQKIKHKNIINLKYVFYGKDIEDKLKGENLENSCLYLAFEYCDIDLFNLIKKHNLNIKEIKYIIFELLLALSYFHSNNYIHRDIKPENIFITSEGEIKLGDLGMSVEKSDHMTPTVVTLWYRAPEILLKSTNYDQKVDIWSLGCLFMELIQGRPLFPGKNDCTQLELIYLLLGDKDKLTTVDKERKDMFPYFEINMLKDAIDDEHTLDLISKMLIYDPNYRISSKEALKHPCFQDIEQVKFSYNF

For the compound `Cn1cc(C2=C(c3cn(CCCSC(=N)N)c4ccccc34)C(=O)NC2=O)c2ccccc21`, the survival in assay [1] is 72.7. Moreover, the remaining activity in assay [2] is 106%. For the same compound, in assay [3], the fold fluorescence was 10.1 [at 109.3 µM].
As to `Fc1ccc(-c2nc3n(c2-c2ccncc2)CCS3)cc1`, the remaining activity in assay [2] was 117%.
In the case of `NC(=O)c1ccc(-c2nc(-c3ccc4c(c3)OCO4)c(-c3ccccn3)[nH]2)cc1`, the remaining activity in assay [2] is 110%. Besides, the fold fluorescence in assay [3] was 18.6 [at 130.1 µM]. Further, the call in [4] was inactive.
`CN(C)c1cc2c(Nc3ccc4nc(Cc5ccccc5)[nH]c4c3)ncnc2cn1`: the growth inhibition in [5] is 29%; in assay [8] it was 85% (active). Besides, the results for the inhibition in assay [6] and in assay [7] were 11% and 0%, respectively. Besides, the result in [9], in [10], in assay [11] and in assay [12] was inactive.
With `CN(C)c1cc2c(Nc3ccc4c(cnn4Cc4ccccc4)c3)ncnc2cn1`, the period change in [13] is 0.33 h. For the same compound, the inhibition in assay [14] is -1%. Besides, the fluorescence ratio (interference) in [15] was 1. Also, the compound was classed as inactive in assay [16].
Regarding `Cn1cc(/C=C2\C(=O)Nc3cccnc32)c2ccccc21`, the AC50 in assay [17] was 8.33 µM (active).
In the case of `Nc1ncnc2occ(-c3ccc(NC(=O)Nc4cc(C(F)(F)F)ccc4F)cc3)c12`, the growth inhibition in [5] and in assay [8] was 99% (active) each time. Moreover, the inhibition in [6] was 57% (active); in assay [7], -1%. The outcome in assay [11] and in assay [12] was inactive.
As to `Cn1c(=O)c(Oc2ccc(F)cc2F)cc2cnc(NC3CCOCC3)nc21`, in assay [17], the compound was called inactive.
Consider `Cc1ccc(O)cc1Nc1ccnc2cc(-c3ccccn3)ccc12`, for which the growth inhibition is 98% (active) in assay [5] and 97% (active) in assay [8]. Besides, the inhibition is 6% in assay [6] and -2% in assay [7]. Also, the result in [9], in assay [10], in assay [11] and in assay [12] was inactive.
For the compound `COc1ccc(-c2oc3ncnc(N)c3c2-c2ccc(NC(=O)Nc3cc(C(F)(F)F)ccc3F)cc2)cc1`, the half-maximal activity concentration (AC50) in assay [17] is 3.72 µM (active).

For the origin of these results see PubChem BioAssay.
